Test results: the supplement of paper PMC11732987, “Enantioselective OTUD7B fragment discovery through chemoproteomics screening and high-throughput optimisation” (Communications Chemistry, 2025)

What was measured:
Experiment in all cases: log2 ratio of Biotin-Ahx-Ub-VS probe labelling (fragment/DMSO); higher = less target engagement (more negative = stronger competition), active = hit call of the paper (q ≤ 0.05, log2 ratio ≤ -1)
Conditions in all cases: compound concentration: 200 uM; treatment time: 3 h
USP34 = USP34 (UniProt Q70CQ2)
Sequence of USP34 (Q70CQ2 whole entry, the tested form may be a part): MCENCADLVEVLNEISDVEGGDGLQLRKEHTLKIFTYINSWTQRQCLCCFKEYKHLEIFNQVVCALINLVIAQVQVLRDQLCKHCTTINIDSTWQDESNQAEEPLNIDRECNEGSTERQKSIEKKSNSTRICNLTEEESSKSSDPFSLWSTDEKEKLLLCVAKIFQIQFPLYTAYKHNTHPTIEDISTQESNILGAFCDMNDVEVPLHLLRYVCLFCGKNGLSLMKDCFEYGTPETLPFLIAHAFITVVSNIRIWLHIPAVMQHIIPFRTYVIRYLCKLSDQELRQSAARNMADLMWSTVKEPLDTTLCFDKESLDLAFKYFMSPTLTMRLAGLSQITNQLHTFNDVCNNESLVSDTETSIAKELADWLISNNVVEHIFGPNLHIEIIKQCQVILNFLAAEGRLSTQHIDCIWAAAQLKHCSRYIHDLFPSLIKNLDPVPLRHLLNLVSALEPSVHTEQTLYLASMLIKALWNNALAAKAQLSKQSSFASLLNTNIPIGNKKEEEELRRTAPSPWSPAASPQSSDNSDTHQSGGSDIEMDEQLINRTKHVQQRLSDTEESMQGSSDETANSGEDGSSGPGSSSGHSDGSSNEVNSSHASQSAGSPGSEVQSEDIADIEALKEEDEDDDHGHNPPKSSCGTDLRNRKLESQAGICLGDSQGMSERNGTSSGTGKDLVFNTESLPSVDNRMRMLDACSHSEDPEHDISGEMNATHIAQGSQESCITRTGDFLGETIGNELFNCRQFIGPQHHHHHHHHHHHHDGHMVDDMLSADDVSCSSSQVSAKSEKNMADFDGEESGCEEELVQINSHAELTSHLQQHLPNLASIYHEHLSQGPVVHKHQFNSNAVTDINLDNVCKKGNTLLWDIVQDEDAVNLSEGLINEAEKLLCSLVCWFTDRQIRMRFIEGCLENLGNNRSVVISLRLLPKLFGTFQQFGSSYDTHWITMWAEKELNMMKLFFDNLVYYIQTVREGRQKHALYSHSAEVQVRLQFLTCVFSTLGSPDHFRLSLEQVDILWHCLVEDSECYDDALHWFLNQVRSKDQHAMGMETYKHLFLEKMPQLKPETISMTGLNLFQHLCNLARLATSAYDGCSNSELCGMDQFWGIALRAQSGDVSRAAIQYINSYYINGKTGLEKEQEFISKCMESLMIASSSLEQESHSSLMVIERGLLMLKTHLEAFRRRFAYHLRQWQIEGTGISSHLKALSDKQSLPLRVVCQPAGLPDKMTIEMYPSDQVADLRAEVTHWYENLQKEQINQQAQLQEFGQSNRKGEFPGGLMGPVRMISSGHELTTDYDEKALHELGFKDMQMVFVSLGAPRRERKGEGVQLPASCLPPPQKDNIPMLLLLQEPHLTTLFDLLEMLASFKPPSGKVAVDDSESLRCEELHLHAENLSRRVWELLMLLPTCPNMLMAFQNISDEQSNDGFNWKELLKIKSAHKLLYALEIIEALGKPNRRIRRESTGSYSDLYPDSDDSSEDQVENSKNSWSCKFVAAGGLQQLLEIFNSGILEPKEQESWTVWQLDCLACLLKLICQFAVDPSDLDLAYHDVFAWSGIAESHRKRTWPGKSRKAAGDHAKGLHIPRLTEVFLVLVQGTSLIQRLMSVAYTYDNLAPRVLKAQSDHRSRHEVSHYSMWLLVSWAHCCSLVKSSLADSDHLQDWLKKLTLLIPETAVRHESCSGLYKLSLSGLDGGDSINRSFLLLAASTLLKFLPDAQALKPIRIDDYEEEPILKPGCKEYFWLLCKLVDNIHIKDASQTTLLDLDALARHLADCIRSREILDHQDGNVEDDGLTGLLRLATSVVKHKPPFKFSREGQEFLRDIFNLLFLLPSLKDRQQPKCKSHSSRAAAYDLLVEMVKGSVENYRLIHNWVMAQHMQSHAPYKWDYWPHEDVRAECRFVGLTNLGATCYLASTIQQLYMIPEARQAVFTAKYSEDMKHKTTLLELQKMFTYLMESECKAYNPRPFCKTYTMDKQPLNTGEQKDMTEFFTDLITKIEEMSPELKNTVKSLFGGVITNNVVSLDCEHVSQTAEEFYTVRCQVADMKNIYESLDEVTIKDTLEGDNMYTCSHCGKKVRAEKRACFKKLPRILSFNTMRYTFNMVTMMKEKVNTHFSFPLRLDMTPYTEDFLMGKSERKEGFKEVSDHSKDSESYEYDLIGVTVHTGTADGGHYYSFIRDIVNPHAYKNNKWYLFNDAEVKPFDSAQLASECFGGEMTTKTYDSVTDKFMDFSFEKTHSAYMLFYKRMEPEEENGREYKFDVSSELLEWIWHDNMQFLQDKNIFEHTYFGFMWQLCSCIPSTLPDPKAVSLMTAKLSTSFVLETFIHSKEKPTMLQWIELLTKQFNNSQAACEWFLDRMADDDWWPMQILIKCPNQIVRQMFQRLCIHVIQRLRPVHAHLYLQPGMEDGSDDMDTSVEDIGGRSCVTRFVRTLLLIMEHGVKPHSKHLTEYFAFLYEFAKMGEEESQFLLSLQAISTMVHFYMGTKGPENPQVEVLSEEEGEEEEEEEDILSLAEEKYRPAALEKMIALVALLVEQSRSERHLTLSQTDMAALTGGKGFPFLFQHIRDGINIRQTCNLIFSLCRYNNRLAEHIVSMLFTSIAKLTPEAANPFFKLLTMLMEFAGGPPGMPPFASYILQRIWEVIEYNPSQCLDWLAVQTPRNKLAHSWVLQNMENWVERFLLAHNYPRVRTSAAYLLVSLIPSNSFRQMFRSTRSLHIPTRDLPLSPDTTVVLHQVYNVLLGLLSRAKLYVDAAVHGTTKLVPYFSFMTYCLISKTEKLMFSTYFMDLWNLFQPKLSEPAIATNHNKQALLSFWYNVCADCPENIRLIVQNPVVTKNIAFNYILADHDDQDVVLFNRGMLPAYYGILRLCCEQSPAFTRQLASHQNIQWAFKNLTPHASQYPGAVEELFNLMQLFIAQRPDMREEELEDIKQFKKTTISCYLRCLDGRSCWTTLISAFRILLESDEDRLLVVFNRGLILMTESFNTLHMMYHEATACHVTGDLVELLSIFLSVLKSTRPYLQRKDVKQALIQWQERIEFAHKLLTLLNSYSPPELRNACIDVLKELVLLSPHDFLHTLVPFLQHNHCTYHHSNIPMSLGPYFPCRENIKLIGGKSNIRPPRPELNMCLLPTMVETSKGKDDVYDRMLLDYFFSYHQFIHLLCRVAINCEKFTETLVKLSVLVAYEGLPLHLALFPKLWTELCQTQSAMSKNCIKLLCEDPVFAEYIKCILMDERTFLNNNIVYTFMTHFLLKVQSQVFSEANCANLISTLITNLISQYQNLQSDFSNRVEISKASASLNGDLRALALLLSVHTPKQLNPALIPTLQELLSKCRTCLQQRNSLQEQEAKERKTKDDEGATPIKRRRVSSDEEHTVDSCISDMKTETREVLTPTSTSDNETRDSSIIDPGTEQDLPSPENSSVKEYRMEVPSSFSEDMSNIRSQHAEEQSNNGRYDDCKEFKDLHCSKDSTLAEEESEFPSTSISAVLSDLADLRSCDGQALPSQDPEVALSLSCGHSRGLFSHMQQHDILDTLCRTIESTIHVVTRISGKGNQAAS
Summary of the method: (§1)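 Triplicate samples of HEK293T lysate, 495 µg each, received fragment at 200 µM or vehicle for 3 h, followed by Biotin-Ahx-Ub-VS (0.5 µM final) for 1 h. After NeutrAvidin enrichment of labelled DUBs and LysC/trypsin digestion, peptides were run by diaPASEF LC-MS/MS. The values are average log2 fragment/vehicle ratios from global-median-normalised Spectronaut label-free quantities, tested by unpaired t-test on proteins having ≥2 unique peptides.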

USP36 = molecular target: T1, USP36 (UniProt Q9P275)
T1 sequence (whole entry): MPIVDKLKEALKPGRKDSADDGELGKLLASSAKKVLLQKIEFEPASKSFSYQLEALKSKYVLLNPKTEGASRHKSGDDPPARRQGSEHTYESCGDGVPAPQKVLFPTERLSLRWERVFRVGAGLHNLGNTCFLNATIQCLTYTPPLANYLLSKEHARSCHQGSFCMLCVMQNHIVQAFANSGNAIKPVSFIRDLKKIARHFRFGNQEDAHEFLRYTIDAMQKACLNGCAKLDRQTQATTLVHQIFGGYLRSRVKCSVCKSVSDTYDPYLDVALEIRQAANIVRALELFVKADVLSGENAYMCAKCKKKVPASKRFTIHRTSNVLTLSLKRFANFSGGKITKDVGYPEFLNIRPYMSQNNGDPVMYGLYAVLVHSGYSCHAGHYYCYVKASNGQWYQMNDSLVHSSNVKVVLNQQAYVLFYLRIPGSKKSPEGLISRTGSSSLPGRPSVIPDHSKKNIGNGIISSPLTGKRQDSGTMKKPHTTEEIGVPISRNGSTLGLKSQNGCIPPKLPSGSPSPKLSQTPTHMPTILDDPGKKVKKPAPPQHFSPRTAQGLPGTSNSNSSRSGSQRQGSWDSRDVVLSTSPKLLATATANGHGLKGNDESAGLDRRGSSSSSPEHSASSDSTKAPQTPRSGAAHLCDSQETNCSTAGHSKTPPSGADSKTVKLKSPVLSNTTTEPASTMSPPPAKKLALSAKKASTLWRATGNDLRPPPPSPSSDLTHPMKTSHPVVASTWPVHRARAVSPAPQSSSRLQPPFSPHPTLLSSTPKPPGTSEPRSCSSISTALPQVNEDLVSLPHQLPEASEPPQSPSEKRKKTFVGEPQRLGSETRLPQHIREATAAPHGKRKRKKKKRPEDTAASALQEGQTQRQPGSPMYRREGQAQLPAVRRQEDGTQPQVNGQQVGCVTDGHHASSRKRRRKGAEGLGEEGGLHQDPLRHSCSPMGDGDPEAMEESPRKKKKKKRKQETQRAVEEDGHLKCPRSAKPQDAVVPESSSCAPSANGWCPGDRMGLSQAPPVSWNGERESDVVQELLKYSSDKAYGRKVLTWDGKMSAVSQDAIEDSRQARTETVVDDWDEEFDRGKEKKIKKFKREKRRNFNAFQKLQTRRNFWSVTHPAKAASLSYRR
Summary of the method: as §1

USP38 = molecular target: T2, USP38 (UniProt Q8NB14)
T2 sequence (whole entry): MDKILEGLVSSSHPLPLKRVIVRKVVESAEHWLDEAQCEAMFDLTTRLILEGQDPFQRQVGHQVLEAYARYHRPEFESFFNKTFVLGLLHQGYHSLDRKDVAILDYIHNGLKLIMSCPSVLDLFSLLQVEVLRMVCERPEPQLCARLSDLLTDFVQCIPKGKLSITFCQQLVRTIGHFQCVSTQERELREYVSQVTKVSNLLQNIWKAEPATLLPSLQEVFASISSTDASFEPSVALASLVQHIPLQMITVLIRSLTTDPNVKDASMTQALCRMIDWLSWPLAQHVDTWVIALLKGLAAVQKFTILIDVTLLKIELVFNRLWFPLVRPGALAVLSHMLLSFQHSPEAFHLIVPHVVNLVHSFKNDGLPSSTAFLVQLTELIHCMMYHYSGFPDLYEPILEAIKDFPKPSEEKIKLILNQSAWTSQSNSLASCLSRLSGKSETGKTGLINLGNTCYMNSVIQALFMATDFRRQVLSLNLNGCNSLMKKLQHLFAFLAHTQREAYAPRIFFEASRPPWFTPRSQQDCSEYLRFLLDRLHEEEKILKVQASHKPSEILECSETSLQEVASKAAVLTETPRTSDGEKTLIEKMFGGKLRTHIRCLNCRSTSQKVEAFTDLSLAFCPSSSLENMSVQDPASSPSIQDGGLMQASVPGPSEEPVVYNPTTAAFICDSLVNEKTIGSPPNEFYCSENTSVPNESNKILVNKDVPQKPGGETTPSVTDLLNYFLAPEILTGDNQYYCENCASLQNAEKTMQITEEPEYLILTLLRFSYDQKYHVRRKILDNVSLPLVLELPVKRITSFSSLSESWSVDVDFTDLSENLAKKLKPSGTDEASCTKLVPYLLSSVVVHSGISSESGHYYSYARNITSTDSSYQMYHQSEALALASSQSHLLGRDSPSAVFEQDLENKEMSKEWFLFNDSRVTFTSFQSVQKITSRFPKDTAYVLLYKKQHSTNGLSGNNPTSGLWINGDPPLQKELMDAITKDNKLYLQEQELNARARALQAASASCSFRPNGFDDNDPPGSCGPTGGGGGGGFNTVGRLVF
Summary of the method: as §1

USP39 = molecular target: T3, USP39 (UniProt Q53GS9)
T3 sequence (whole entry): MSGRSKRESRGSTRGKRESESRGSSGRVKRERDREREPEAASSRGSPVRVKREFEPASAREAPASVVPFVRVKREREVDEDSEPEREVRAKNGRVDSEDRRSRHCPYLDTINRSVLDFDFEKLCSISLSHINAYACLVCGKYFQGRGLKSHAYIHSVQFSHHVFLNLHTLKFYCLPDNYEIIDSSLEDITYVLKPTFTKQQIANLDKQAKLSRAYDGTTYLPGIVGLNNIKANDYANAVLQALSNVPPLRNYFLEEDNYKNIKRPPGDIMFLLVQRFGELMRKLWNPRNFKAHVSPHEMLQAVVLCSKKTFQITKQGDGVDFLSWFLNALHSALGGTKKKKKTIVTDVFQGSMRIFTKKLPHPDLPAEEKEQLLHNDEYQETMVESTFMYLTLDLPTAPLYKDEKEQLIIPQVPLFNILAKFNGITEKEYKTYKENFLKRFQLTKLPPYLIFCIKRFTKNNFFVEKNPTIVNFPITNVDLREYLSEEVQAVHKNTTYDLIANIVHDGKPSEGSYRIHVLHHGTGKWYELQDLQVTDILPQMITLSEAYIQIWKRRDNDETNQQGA
Summary of the method: as §1

USP4 = molecular target: T4, USP4 (UniProt Q13107)
T4 sequence (whole entry): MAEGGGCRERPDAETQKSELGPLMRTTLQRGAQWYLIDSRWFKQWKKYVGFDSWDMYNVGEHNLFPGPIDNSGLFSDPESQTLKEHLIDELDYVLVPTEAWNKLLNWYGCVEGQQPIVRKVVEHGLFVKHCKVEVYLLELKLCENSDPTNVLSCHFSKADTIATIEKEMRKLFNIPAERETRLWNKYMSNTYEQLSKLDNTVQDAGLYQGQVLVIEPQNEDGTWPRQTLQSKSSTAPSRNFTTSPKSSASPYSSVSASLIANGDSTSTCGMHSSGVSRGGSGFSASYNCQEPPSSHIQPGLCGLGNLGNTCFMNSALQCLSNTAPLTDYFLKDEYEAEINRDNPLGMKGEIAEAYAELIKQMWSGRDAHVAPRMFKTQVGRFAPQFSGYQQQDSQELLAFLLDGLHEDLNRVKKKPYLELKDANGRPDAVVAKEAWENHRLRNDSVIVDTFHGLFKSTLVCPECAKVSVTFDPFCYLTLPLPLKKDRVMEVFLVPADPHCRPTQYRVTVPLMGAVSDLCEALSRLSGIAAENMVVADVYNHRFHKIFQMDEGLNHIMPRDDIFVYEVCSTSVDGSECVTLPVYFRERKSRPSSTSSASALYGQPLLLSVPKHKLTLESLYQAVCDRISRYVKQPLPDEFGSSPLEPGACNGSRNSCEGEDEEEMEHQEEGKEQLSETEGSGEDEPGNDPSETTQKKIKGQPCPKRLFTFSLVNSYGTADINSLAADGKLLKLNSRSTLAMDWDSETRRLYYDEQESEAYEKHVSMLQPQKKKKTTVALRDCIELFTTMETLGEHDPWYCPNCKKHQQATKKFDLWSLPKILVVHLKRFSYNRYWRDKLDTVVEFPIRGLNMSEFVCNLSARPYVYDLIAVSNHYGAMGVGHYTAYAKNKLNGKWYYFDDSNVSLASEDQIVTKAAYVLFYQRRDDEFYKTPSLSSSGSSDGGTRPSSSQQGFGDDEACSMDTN
Summary of the method: as §1

Measured: log2 ratio of Biotin-Ahx-Ub-VS probe labelling

C[C@@H](NC(=O)CCl)c1cccc(C#N)c1
inactive: USP34 -0.444 | USP36 0.00395 | USP38 -0.0294 | USP39 0.198 | USP4 0.0193
